Results on eleven molecules are retold here after PubChem BioAssay.

Structures are written as SMILES.

The subject of the test is XIP peptide (Xip251-270). In words: compounds binding XIP fragment 251-270 – biochemical, small-molecule microarray, fluorescence 635/667 nm, 0.5 µg/mL protein, primary screen (AID 1183). The conditions noted are these: fluorescence 635 nm, higher = more signal.
On to `Cc1ccc(S[C@]2(C(=O)NCc3ccccc3)CC(=O)N(Cc3ccccc3C(F)(F)F)[C@@H]2c2ccc(CO)cc2I)cc1`, for which the composite z-score stood at 0.623.

Turning to `C=CCNC(=O)[C@@H]1[C@H]2C(=O)O[C@H](c3ccccc3)[C@H](c3ccccc3)N2[C@H](c2ccc(OCCO)cc2)[C@@]12C(=O)Nc1ccc(C#CC3=CCCCC3)cc12`, the composite z-score is 0.799.

With `Cc1ccc(S[C@]2(C(=O)NCc3ccccc3)CC(=O)N(Cc3ccccc3Cl)[C@@H]2c2ccc(CO)cc2)cc1`, the composite z-score stood at 0.825.

Regarding `COc1cccc(C)c1NC(=O)O[C@H]1[C@H](OC(=O)Nc2ccccc2-c2ccccc2)[C@@H](OC(=O)Nc2ccccc2-c2ccccc2)[C@@H](OC)O[C@@H]1CO`, the composite z-score came out at 0.89.

With `Cc1ccc(N2C(=O)c3ccccc3[C@@H](C(=O)NCCN3CCOCC3)[C@@H]2c2ccc(CO)cc2)nc1`, the composite z-score was found to be 0.669.

Turning to `C=CC[C@@]1(C(=O)NCCCOC)N=C(c2ccc(OCCCO)cc2)O[C@@H]1c1ccccc1CN=[N+]=[N-]`, the composite z-score is 0.44.

Turning to `CC(=O)NCCCC[C@@H]1NC(=O)[C@H]2C[C@@H](C(=O)NCCCCCN)[C@@H](c3ccc(O)cc3)N2C1=O`, the composite z-score was 0.562.

`C=C(COC)C(=O)CC[C@H](OC(C)=O)c1ccc(CO)o1`: the composite z-score stood at 0.626.

Take `Cc1cccc([C@H]2C[C@H]3C(Br)=C[C@@]2(CO)C(=O)[C@]32CO2)c1`: the composite z-score was found to be 0.137.

In the case of `[N-]=[N+]=NCc1ccccc1[C@H]1OC(c2ccc(OCCCO)cc2)=N[C@@]1(Cc1ccccc1N=[N+]=[N-])C(N)=O`, the composite z-score was determined as 0.599.

For `COc1ccc(C(O)C2C=CC3C(=O)N(c4ccccc4)C(=O)C3N2Nc2ccccc2F)c2ccccc12` (stereo unspecified), the composite z-score amounted to 0.795.
